Source: PubChem BioAssay
HPGD inh: inhibitors of human 15-hydroxyprostaglandin dehydrogenase (HPGD); P15428; purified HPGD, NADH fluorescence kinetic, PGE2 substrate; Potency, µM, without a hit: top-dose activity change, negative = inhibition, usual class: inhibitors; hit rate 4.3% among 150,000; active means well fitted inhibition curve with a large enough effect, not every such curve was filed as active; inconclusive means small, poorly fitted or top-dose-only effect, or another doubt; inactive means no such curve, though single readings can be large or run the other way
Target sequence (P15428 whole entry, looked up): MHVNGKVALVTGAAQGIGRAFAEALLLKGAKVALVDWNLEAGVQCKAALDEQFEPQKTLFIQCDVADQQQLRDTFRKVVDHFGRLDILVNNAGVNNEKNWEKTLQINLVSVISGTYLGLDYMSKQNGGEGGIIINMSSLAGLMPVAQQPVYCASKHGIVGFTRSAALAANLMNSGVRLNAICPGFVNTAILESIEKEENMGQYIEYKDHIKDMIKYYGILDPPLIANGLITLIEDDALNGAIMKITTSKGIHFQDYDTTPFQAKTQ
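NADH formation kinetics: reaction with 30 uM PGE2 and 1 mM NAD+ (final), 20 nM enzyme, Tris-HCl pH 8 with Tween 20, after 15 min compound preincubation at room temperature. Fluorescence change, last versus first of five reads.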
ALDH1A1 block: ALDH1A1 (human) enzyme inhibition; Purified ALDH1A1, NADH fluorescence, propionaldehyde substrate; hit rate 7.3% among 220,000; AID 1030; Potency, µM (titrated, usually from 75.3 µM), inactives show at the top dose activity, negative = inhibition, most hits filed as inhibitors; active means well fitted inhibition curve with a large enough effect, not every such curve was filed as active; inconclusive means small, poorly fitted or top-dose-only effect, or another doubt; inactive means no such curve, though single readings can be large or run the other way;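 further: plate controls were no enzyme wells and a reference inhibitor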
Tau fibril FP: inhibitors of human tau fibril formation; Potency, µM (highest dose often 57.7 µM), for the others: at the top dose activity, negative = inhibition, usual class: inhibitors; hit rate 0.39% among 280,000; AID 1468; K18 P301L tau heparin fibrillization, Alexa594 FP, 6 h; further: nearly all actives have a fitted effect of over 55% in size
Target sequence (P10636 561-689 P618L limits assumed): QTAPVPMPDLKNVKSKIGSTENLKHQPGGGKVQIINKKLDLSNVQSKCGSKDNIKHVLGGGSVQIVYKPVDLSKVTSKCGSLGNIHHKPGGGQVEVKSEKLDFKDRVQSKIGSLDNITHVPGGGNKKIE
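K18 P301L tau (15 uM unlabeled/0.24 uM Alexa 594-labeled, final) + compound + heparin 20 uM final; 100 mM NaOAc pH 7; 6 hr 37 C; ThT 30 uM final added, 1 hr RT; FP ex 555/em 632 nm.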
Tau fluor counter: counter-screen for tau fibril formation inhibitors | tau K18 P301L Alexa594 fluorescence, heparin fibrillization | Potency, µM (series often up to 57.7 µM), for the others: at the highest dose activity change, negative = decrease | hit rate 0.93% among 280,000 | AID 1463; further: nearly all actives have a fitted effect of over 55% in size
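Human tau K18 P301L (15 uM unlabeled, 0.24 uM Alexa 594-labeled) in 100 mM sodium acetate pH 7 with 20 uM heparin, 6 hr at 37 C. ThT 30 uM added, 1 hr ambient; Alexa 594 FP and total fluorescence read at 555/632 nm.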
Tau fibril ThT: tau fibrillization inhibition (ThT binding). hit rate 2.1% among 270,000. recombinant tau K18 P301L (four-repeat tau fragment), heparin-induced fibrillization, ThT fluorescence. Potency, µM (series often up to 57.4 µM), without a hit: at the top dose activity, negative = inhibition, hits mostly inhibitors; further: nearly all actives have a fitted effect of over 55% in size
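In this qHTS, human K18 P301L tau is incubated with compound and heparin for 6 hr at 37 C, and Thioflavin T fluorescence then reports fibril load.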
NPSR antag: neuropeptide S receptor (human) antagonism, cAMP; Q6W5P4; CHO-NPSR cells, cAMP TR-FRET, antagonist mode; Potency, µM (titrated, usually from 38.3 µM), without a hit: at the top dose activity change, negative = inhibition, hits mostly inhibitors; hit rate 1% among 220,000; AID 1461; further: nearly all actives have a fitted effect of over 50% in size
* = called active by the depositor; ? = inconclusive; · = no result shown; ! = not active in a repeat; [ ] = remark or other dose. A selection: hits, their analogues and other compounds. The true share with any hit is near 9.5%. Unless noted, the call rests on the fitted dose curve; in most records, active means well fitted curve in the direction sought with a large enough effect; inconclusive means small, poorly fitted or top-dose-only effect, or another doubt; inactive means no such curve, though single readings can be large; an effect the other way counts as inactive or inconclusive. Unless noted, on the % scale 0 is the no-effect control and ±100 the full control effect; potency means the concentration at half of the fitted maximal effect.

SMILES | HPGD inh | ALDH1A1 block | Tau fibril FP | Tau fluor counter | Tau fibril ThT | NPSR antag
CC(OCCN1CCCC1)(c1ccc(F)cc1)c1ccc(F)cc1 | 3% | 19% | 7% | -1% | -6% | 7%
CCCCn1cc(S(=O)(=O)c2ccc(Cl)cc2)c(=O)c2cc(F)c(N3CCCC(C)C3)cc21 (centres undefined) | · | · | 8% | 9% | -3% | ·
N#CC1(C#N)C2=C(CCCC2)NC(c2ccccc2)C1(C#N)C#N (centres undefined) | -20% | ? | ? | ? | 25µM* | -27%[46.1 µM]
Cc1ccc(CNC(=O)C2CCN(S(=O)(=O)c3cccs3)CC2)o1 | -25% | 14µM* | ? | -9% | ? | -13%[46.1 µM]
COc1cccc(CNC(=O)Cn2ncn3nc(-c4cccs4)cc3c2=O)c1OC | · | · | -7% | -4% | -6% | ·
O=C(CSCc1ccc(Cl)cc1)NCCSCc1ccco1 | · | 11µM* | -5% | -19% | -19% | -1%
Cc1cc(C(=O)CSc2nnnn2-c2ccc(O)cc2)c(C)n1Cc1ccc2c(c1)OCO2 | -4% | -4% | 11µM* | 7.9µM*[quencher] | -17% | ?
CCOC1=C/C(=C/c2c(N)n3nc(-c4ccccc4)sc3nc2=O)C=CC1=O | · | ? | -5% | ? | 8.9µM* | -39%
COc1ccc(NC(=O)CC2C(=O)N(c3ccc(OC)cc3)C(=O)N2CCC2=CCCCC2)cc1 (centres undefined) | · | · | -7% | -16% | 11% | ·
COc1cc(/C=C/C(=O)O)ccc1OS(=O)(=O)c1cc(C)ccc1C | · | 11% | 1% | 3% | 2% | -28%
CCC1(C)Cc2c(C#N)c(N)sc(=S)c2CO1 (centres undefined) | 28µM* | 10µM* | ? | -16% | 25µM* | 3%[46.1 µM]
CCOc1ccc(CCNC(=O)CCc2c(C)nc3c(c(C)nn3-c3ccc(C)c(C)c3)c2C)cc1 | · | · | -7% | 1% | -4% | ·
CCc1nnc(NC(=S)Nc2ccccc2)s1 | · | ? | -4% | -13% | -15% | -31%
Nc1nnc(-c2ccc(Cl)c([N+](=O)[O-])c2)s1 | · | 28µM* | -2% | -14% | ? | -8%
CC(C)CN1C(=O)c2ccc(C(=O)Nc3ccncc3)cc2C1=O | -3% | 0.63µM* | -7% | -13% | -1% | -2%[46.1 µM]
COC1=CC(C)C2CC3OC(=O)CC4C(C)=C(OC)C(=O)C([C@]2(C)C1=O)[C@]34C (some centres undefined) | -8% | 12% | 2% | -5% | -3% | ·
Cc1c(Br)c(O)c(Br)c2sc(=O)oc12 | · | ? | ? | ? | 11µM* | -16%
CCN(CC(=O)Nc1cc(Cl)ccc1OC)CC(=O)NC1CCS(=O)(=O)C1 (centres undefined) | · | · | 1% | 0% | 4% | 11%
O=C(CSc1nnnn1C1CCCCC1)Nc1cccc(NC(=O)c2ccco2)c1 | -14% | 28µM* | -13% | ? | ? | -21%[46.1 µM]
CC1=C(C(N)=O)C(c2ccc(Cl)cc2Cl)n2ncnc2N1 (centres undefined) | -3% | 7% | -6% | 2% | 2% | 1%[46.1 µM]
NNC(=O)CC12CC3CC(C1)CC(n1ncnn1)(C3)C2 | 2% | 2.8µM* | 5% | 6% | -2% | 10%
COC(=O)CCCC1=CC2=CC(=O)C(C)(OC(=O)c3cccs3)C(=O)C2=CN1CCc1ccccn1 (centres undefined) | -2% | -12%[13.5 µM] | ? | -9%[11.6 µM] | 11µM*! | 11%
COc1ccc(C(=O)CSc2nc(N)nc(SC)c2C#N)cc1 | -12% | ? | ? | 5% | 0% | 10%[46.1 µM]
Cc1ccc(C(=O)N2CCN(c3ccc([N+](=O)[O-])cc3-n3cccc3)CC2)cc1 | · | · | 7%[0.0958 µM] | 18%[0.0958 µM] | · | 10µM*
CCc1ccc(NC(=O)Cn2ccn(-c3ccc(OC)cc3)c(=O)c2=O)cc1 | · | · | -1% | -6% | -15% | ·
SMILES | HPGD inh | ALDH1A1 block | Tau fibril FP | Tau fluor counter | Tau fibril ThT | NPSR antag
Cc1c(Cl)cccc1NC(=O)Nc1c[nH]c(=O)[nH]c1=O | · | · | -4% | -20% | -15% | ·
CC1=C([N+](=O)[O-])C(c2ccccc2)C2=C(N1)c1ccccc1C2=O (centres undefined) | 22µM* | ? | -1% | 16µM*[quencher] | 16µM* | 14%[46.1 µM]
CC(=O)Nc1ccc(N(C(=O)CNC(=O)c2ccco2)C(C(=O)NCc2ccco2)c2ccccc2F)cc1 (centres undefined) | · | 7.9µM* | 5%[2.34 µM] | 10%[2.34 µM] | 5% | -8%
Cc1ccc(C(=O)c2cc([N+](=O)[O-])ccc2N2CCOCC2)cc1C | -16% | 32µM* | ? | -18% | -7% | -10%
COc1ccc(-n2c(C)cc(-c3csc(NC(=O)c4ccc(S(=O)(=O)N(C)C)cc4)n3)c2C)cc1 | -4% | 2.2µM* | 5% | -27% | ? | ?
O=C(c1ccccc1)c1coc2ccc(O)c(CN3CCOCC3)c12 | -4% | ? | -7% | -7% | -3% | -7%[46.1 µM]
Cc1cc(NC(=O)CN2CCCC(C)C2)no1 (centres undefined) | · | 6% | 7% | -5%[2.34 µM] | -6% | -3%
CCOC(=O)CCC(=O)NNC(=O)COc1ccc(C(C)C)cc1Br | · | -5% | -2% | -4% | -4% | 9%
CC(C)N(C(=O)Cn1cc(SCC(=O)Nc2ccccc2C(F)(F)F)c2ccccc21)C(C)C | · | · | -10% | 5% | 4% | ·
CN(C)c1cccc(NC2=CC(=[N+]3CCOCC3)CC(C)(C)C2)c1 | ? | 28µM* | 6% | 11% | 6% | -27%[46.1 µM]
COC(=O)C1=CC(C(=O)c2cccs2)=NN(c2ccc(OC)cc2)C1C(=O)OC (centres undefined) | -18% | -8% | -4% | ? | 14µM* | ?
C=CCn1c(SCC(=O)N2CCN(c3ccc(F)cc3)CC2)nnc1-c1ccco1 | -3% | 2% | 14% | -14% | ? | -1%
COc1ccc(NS(=O)(=O)c2cc(NC(=O)c3ccncc3)ccc2N2CCOCC2)cc1 | -12% | 3% | 3% | -2% | 2% | -4%
Cc1cc(=O)[nH]c(SCc2nc3ccccc3n2Cc2ccccc2)n1 | 28µM* | 1% | -5% | -4% | -9% | -23%[46.1 µM]
CC(=O)N1CCCN(Cc2cn(-c3cccc(C)c3)nc2-c2cccc(F)c2)CC1 | · | · | 1% | -11% | -12% | -29%
CCN(Cc1ccncc1)Cc1c(O)ccc2cc(Br)ccc12 | · | 0.56µM* | 0% | ? | ? | -34%
Cc1ccc(NC(=O)N2CCC(c3nc4c(nnn4Cc4cccc(Cl)c4)c(=O)[nH]3)CC2)cc1 | 2µM* | -17% | 1% | -18% | -9% | -16%[46.1 µM]
COc1ccc(NC(=O)c2nc(-c3ccc(C)cc3)n3c2CCCCC3)cc1 | · | · | -5% | -11% | -14% | ·
Cn1cccc1/C=C1\Cc2ccccc2C1=O | · | 11µM* | 5% | -7% | ? | -13%
COc1cc(/C=N/NC(=O)c2ccc3nc[nH]c3c2)ccc1O | · | · | -3% | -19% | · | -3%
